Our source for the growth values is PubChem BioAssay (NCI).

Holding throughout (experiment): NCI-60 one-dose screen, 48 h (100 = growth as untreated, 0 = no growth, -100 = all killed)
Holding throughout (conditions): 10 µM unless noted

Assay [1] concerns NCI-H23 lung.
Assay [2] has as its system NCI-H226 lung.
Assay [3] relates to NCI-H322M lung.
Assay [4] has as its system HOP-62 NSCLC.
The subject of assay [5] is NCI-H460 lung.
Assay [6] concerns HOP-92 NSCLC.
The subject of assay [7] is NCI-H522 lung.
Assay [8] has as its system A549/ATCC NSCLC.
Assay [9] relates to 786-0 renal.
The test system of assay [10] is COLO 205 colon.
In assay [11] the test system is DU-145 prostate.
The subject of assay [12] is K-562 leukemia.
Assay [13] deals with MALME-3M melanoma.
The test system of assay [14] is MDA-MB-231 breast.
Assay [15] concerns RXF 393 renal.
For assay [16], the system named is SF-268 CNS.
The subject of assay [17] is SF-295 CNS.
In assay [18] the test system is SF-539 CNS.
The subject of assay [19] is UACC-257 melanoma.
For assay [20], the system named is M14 melanoma.

This is part of a sample that, as a whole, favours compounds with a hit. Of some 83,000 tested, about 20% had one in any assay.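 In brief: 96-well plates, 48 h treatment, single concentration, percent growth endpoint.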 A number with no mark means an inactive call. Calls of active or inactive are those of the source. Rule for the calls: active = growth percent below 10; inactive = the rest.

In the case of `O=[N+]([O-])c1ccc(C(Br)c2ccc([N+](=O)[O-])cc2)cc1`, the growth in assay [1] is 79.5%; in assay [2], 99.6%; in assay [3], 114%; in assay [4], 105%; in assay [5] it was 102%; in assay [6], 86.1%. Further, the growth is -40.3% (active) in assay [7]; 100% in assay [8]; 108% in assay [9]; 88.3% in assay [10]; 111% in assay [11]; 25.4% in assay [12]. Also, the growth in assay [13] was 101%; in assay [14] it was 93.8%; in [15], 117%; in assay [16] it was 84.8%; in [17], 80.6%; in [18], 110%. Further, the growth in assay [19] is 98.1%; in assay [20] it was 22.6%.

Turning to `O=C(NOC(=O)c1ccccc1)c1ccccc1`, the growth is 107% in [1]; 106% in [2]; 119% in assay [3]; 105% in assay [4]; 97.9% in assay [5]; 101% in [6]. Further, the growth in assay [7] is 98%; in [8], 120%; in assay [9] it was 93.9%; in [10], 117%; in assay [11] it was 112%; in assay [12], 40.8%. In addition, the growth in assay [13] is 109%; in assay [14], 111%; in assay [15], 110%; in assay [16], 101%; in assay [17], 112%; in [18], 102%. In addition, the growth in assay [19] is 124%; in assay [20] it was 104%.

As to `CN=C(N)N/N=C(\c1ccccc1)c1ccc(Br)cc1`, the growth in [1] was 21%; in assay [2], 15.6%; in assay [3], 0.506% (active); in assay [4] it was 8.02% (active); in assay [5], 6.18% (active); in assay [6], 32.2%. For the same compound, the growth was -29.9% (active) in [7]; 9.47% (active) in [8]; 13.4% in [9]; -55.6% (active) in [10]; -9.2% (active) in assay [11]; -6.02% (active) in assay [12]. Besides, the growth in [13] is 25.9%; in assay [14], -9.39% (active); in assay [15] it was -0.626% (active); in assay [16], 11.9%; in [17], -46% (active); in assay [18], -19.2% (active). Besides, the growth in assay [19] is 47.2%; in assay [20] it was -13.1% (active).

In the case of `Cc1cc(C(=C2C=CC(=Nc3ccccc3)C=C2)c2ccc(Nc3ccccc3)cc2)ccc1N`, the growth in [1] is -32.2% (active); in assay [2], -84.4% (active); in [3] it was -34.4% (active); in assay [4], -85.2% (active); in assay [5], -83.9% (active); in [6], -92.9% (active). Further, the growth is -81.3% (active) in [7]; -91.9% (active) in assay [8]; -84.1% (active) in assay [9]; -65.1% (active) in [10]; -97.2% (active) in assay [11]; 14.1% in [12]. Besides, the growth in assay [13] was -63.6% (active); in assay [14], -56% (active); in [15], -93.7% (active); in [16], -68.7% (active); in assay [17] it was -71.9% (active); in assay [18], -60.8% (active). The growth in assay [19] is -91.6% (active).

Consider `CCCCC(C=O)(C=C=C(C)C)CC` (centres undefined), for which the growth in [1] was 112%; in assay [2], 103%; in assay [3] it was 101%; in assay [4], 120%; in [5], 105%; in assay [6], 86.4%. Moreover, the growth was 95.5% in assay [7]; 94.3% in assay [8]; 99.1% in [9]; 110% in assay [10]; 113% in [11]; 111% in [12]. The growth was 97.7% in assay [13]; 114% in assay [14]; 106% in [15]; 102% in [16]; 95% in assay [17]; 98% in [18]. Further, the figures for the growth in [19] and in assay [20] were 98.1% and 102%, respectively.

As for `NC(=Nc1nc(-c2ccccn2)cc2ccccc12)c1ccccn1`, the growth in assay [1] was -90.1% (active); in assay [2], 21.4%; in assay [3] it was 21.6%; in assay [4], 8.21% (active); in [5], 1.13% (active); in [6] it was -2.84% (active). Also, the growth in assay [7] is 36.3%; in assay [8], -54.2% (active); in [9] it was 3.78% (active); in assay [10], 6.29% (active); in assay [11], 1.76% (active); in [12], -22.8% (active). In addition, the growth is 19% in assay [13]; 47.8% in [14]; 1.1% (active) in assay [15]; 13.1% in assay [16]; 17.9% in assay [17]; -18.6% (active) in assay [18]. Besides, the results for the growth in assay [19] and in assay [20] were -4.44% (active) and -55% (active), respectively.

In the case of `CCC(C)(O)Cc1ccc(Cl)cc1` (centres undefined), the growth in assay [1] is 109%; in assay [2], 97.5%; in assay [3], 100%; in [4], 97.1%; in [5], 104%; in assay [6], 102%. In addition, the growth in [7] was 99.5%; in [8] it was 104%; in assay [9], 100%; in [10] it was 108%; in assay [11], 114%; in assay [12], 99.3%. The growth is 110% in [13]; 95.7% in assay [14]; 101% in assay [15]; 106% in [16]; 94.6% in assay [17]; 104% in assay [18]. Further, the values for the growth in assay [19] and in assay [20] were 108% and 101%, respectively.
